The text below walks through data of PubChem BioAssay (NCI).

SMILES strings stand for the structures. Compounds without any hit were thinned out: in the full panel of roughly 83,000, 20% have a hit.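 Cells were grown in 96-well plates and exposed to the test compound at a single concentration for 48 hours; results are reported as percent growth, with values below 10 considered active.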 Unmarked numbers belong to inactive results. Activity calls are given as the source filed them.

Test systems include HCT-15 colon; HT29 colon; SNB-75 CNS; SNB-19 CNS; U251 CNS; PC-3 prostate; SK-MEL-5 melanoma; UACC-62 melanoma; LOX IMVI melanoma; SK-MEL-28 melanoma; SK-MEL-2 melanoma; SN12C renal; UO-31 renal; TK-10 renal; ACHN renal; CAKI-1 renal; A498 renal; CCRF-CEM leukemia; MOLT-4 leukemia.
What all share (experiment): NCI-60 one-dose screen, 48 h (100 = growth as untreated, 0 = no growth, -100 = all killed)
Common to all, as to conditions: 10 µM

For the compound `NS(=O)(=O)c1ccc(N2N=C(c3ccc(-c4ccccc4)cc3)CC2c2ccc(Cl)cc2)cc1` (stereo not drawn), the growth in the test on HCT-15 colon is 60.9%; with HT29 colon it was 64.4%; in the test on SNB-75 CNS, 99.8%; in the test with SNB-19 CNS, 86.5%; in the test with U251 CNS, 75.7%; with PC-3 prostate it was 43.2%. The growth in the test on SK-MEL-5 melanoma was 86.8%; with UACC-62 melanoma, 51.1%; with LOX IMVI melanoma, 87.2%; in the test on SK-MEL-28 melanoma, 96.8%; in the test on SK-MEL-2 melanoma, 95.5%; in the test on SN12C renal, 67.4%. The growth was 72.1% in the test with UO-31 renal; 112% in the test on TK-10 renal; 80.4% in the test with ACHN renal; 78.7% with CAKI-1 renal; 87.4% with A498 renal; 74.4% with CCRF-CEM leukemia. In addition, the growth in the test on MOLT-4 leukemia was 70.6%.
`O=C1NN(c2ccccc2)C(c2cccnc2)=N/C1=C\c1cccnc1`: the growth is 93.9% in the test on HCT-15 colon; 97.2% in the test with HT29 colon; 79.6% in the test with SNB-75 CNS; 92.7% in the test on SNB-19 CNS; 102% in the test with U251 CNS; 92.1% in the test with PC-3 prostate. Moreover, the growth was 91.8% with SK-MEL-5 melanoma; 86.1% in the test with UACC-62 melanoma; 82.9% in the test on LOX IMVI melanoma; 116% in the test on SK-MEL-28 melanoma; 103% in the test on SK-MEL-2 melanoma; 102% with SN12C renal. Moreover, the growth in the test with UO-31 renal is 82.7%; with TK-10 renal, 110%; with ACHN renal, 95.4%; with CAKI-1 renal, 89%; in the test with A498 renal, 52.3%; in the test on CCRF-CEM leukemia, -22% (active). Moreover, in the test with MOLT-4 leukemia, the growth was 96.4%.
For the compound `Cc1ccc(C2C=C(c3ccc(Cl)cc3)N=C3SC=CN32)c(Br)c1` (stereo not drawn), the growth in the test with HCT-15 colon was 75.1%; in the test with HT29 colon, 67.9%; in the test with SNB-75 CNS, 75.5%; with SNB-19 CNS, 74.2%; in the test on U251 CNS, 60.3%; in the test with PC-3 prostate it was 65.5%. For the same compound, the growth with SK-MEL-5 melanoma is 84.8%; in the test with UACC-62 melanoma it was 83.3%; with LOX IMVI melanoma it was 55.9%; with SK-MEL-28 melanoma it was 105%; with SK-MEL-2 melanoma it was 105%; with SN12C renal it was 94%. Besides, the growth in the test on UO-31 renal is 57.8%; with TK-10 renal it was 125%; with ACHN renal, 91.8%; with CAKI-1 renal, 65.1%; with A498 renal, 87%; in the test on CCRF-CEM leukemia it was 55.7%. Besides, in the test on MOLT-4 leukemia, the growth is 64.9%.
For the compound `N#CCC1CCCC1`, the growth was 99.7% with HCT-15 colon; 105% in the test on HT29 colon; 78.7% in the test on SNB-75 CNS; 98.8% in the test on SNB-19 CNS; 97.4% in the test on U251 CNS; 87.9% in the test with PC-3 prostate. Besides, the growth is 104% with SK-MEL-5 melanoma; 99.4% in the test with UACC-62 melanoma; 97.2% in the test on LOX IMVI melanoma; 97.6% in the test with SK-MEL-28 melanoma; 120% in the test on SK-MEL-2 melanoma; 94% in the test with SN12C renal. Moreover, the growth in the test with UO-31 renal was 97%; in the test on TK-10 renal it was 104%; in the test on ACHN renal it was 98.1%; with CAKI-1 renal it was 89.9%; with A498 renal it was 91%; in the test on CCRF-CEM leukemia, 92%. In the test on MOLT-4 leukemia, the growth was 112%.
Regarding `C/C=C\COc1cc(C)c(Cl)cc1Cl`, the growth in the test with HCT-15 colon was 109%; in the test on HT29 colon, 114%; in the test with SNB-75 CNS, 88.9%; in the test on SNB-19 CNS, 97.3%; with U251 CNS, 94.6%; in the test on PC-3 prostate, 98.5%. Besides, the growth with SK-MEL-5 melanoma was 99.6%; in the test on UACC-62 melanoma it was 100%; with LOX IMVI melanoma, 106%; in the test on SK-MEL-28 melanoma, 104%; in the test on SK-MEL-2 melanoma, 120%; with SN12C renal, 94.7%. Further, the growth was 84.8% with UO-31 renal; 125% in the test with TK-10 renal; 128% with ACHN renal; 98.8% with CAKI-1 renal; 101% in the test with A498 renal; 95% with CCRF-CEM leukemia. The growth in the test on MOLT-4 leukemia was 108%.
Turning to `O=C1/C(=C/c2ccc([N+](=O)[O-])s2)Oc2ccc(Cl)cc21`, the growth in the test with HCT-15 colon is -40% (active); in the test with HT29 colon it was -36.1% (active); in the test on SNB-75 CNS, -15% (active); with SNB-19 CNS, 7.13% (active); in the test with U251 CNS, -65.4% (active); in the test on PC-3 prostate, -48% (active). The growth was -88.7% (active) in the test on SK-MEL-5 melanoma; -82.4% (active) with UACC-62 melanoma; -70.1% (active) in the test on LOX IMVI melanoma; -56.8% (active) in the test with SK-MEL-28 melanoma; -53.7% (active) with SK-MEL-2 melanoma; -54.3% (active) in the test on SN12C renal. For the same compound, the growth with UO-31 renal is -89.4% (active); with TK-10 renal, -32.7% (active); with ACHN renal, -71.1% (active); in the test on CAKI-1 renal, -29.9% (active); in the test with A498 renal it was 9.57% (active); in the test with CCRF-CEM leukemia, 2.86% (active). Besides, the growth in the test with MOLT-4 leukemia is -15.7% (active).
For the compound `Cc1ccccc1[P+](Cc1ccccc1)(c1ccccc1)c1ccccc1`, the growth in the test with HCT-15 colon is 90.1%; with HT29 colon it was 7.47% (active); in the test with SNB-75 CNS, 6.56% (active); in the test on SNB-19 CNS, 24.7%; in the test on U251 CNS it was 12.1%; in the test on PC-3 prostate, 9.34% (active). Also, the growth in the test on SK-MEL-5 melanoma is -14% (active); in the test on UACC-62 melanoma, 0.358% (active); in the test with LOX IMVI melanoma it was 22.4%; in the test with SK-MEL-28 melanoma, 27.3%; in the test on SK-MEL-2 melanoma it was -23.1% (active); in the test with SN12C renal, 29.9%. For the same compound, the growth is 67.8% in the test on UO-31 renal; 21.4% in the test with TK-10 renal; 75.6% with ACHN renal; 86.8% in the test on CAKI-1 renal; 37% in the test on A498 renal; 19.3% in the test with CCRF-CEM leukemia. For the same compound, in the test on MOLT-4 leukemia, the growth was 19.3%.
